Target: T1, C-Rel subunit;p52 subunit (Homo sapiens;Homo sapiens, UniProt Q04864;Q00653 1-285;4-332)
T1 sequence 1: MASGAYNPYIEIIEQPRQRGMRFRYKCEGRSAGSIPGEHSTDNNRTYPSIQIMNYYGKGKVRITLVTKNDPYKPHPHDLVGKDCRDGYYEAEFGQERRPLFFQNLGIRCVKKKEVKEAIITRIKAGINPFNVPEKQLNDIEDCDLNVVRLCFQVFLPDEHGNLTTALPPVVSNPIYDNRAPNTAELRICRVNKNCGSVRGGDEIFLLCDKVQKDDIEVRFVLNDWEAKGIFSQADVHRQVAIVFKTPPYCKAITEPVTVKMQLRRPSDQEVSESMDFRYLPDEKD
T1 sequence 2: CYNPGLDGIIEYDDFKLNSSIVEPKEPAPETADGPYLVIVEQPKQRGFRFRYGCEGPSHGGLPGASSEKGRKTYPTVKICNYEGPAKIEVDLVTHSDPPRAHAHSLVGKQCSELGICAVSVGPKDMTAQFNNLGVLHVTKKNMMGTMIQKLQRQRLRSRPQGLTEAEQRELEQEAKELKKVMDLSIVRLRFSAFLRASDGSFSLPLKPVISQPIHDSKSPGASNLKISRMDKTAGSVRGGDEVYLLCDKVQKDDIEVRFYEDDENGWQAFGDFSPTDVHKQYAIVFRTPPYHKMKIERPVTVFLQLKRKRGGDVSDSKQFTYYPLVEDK
Experiment: protein binding microarray; high values mean tight binding
Conditions: dsDNA, one strand shown

Row | Sequence | binding signal [z-score]
1 | CAAAAGACCCT | 0.0358
2 | AGGTTCATCCC | -0.243
3 | CGAAGCTTCCC | -0.652
4 | AGAGAGGTCCT | -0.537
5 | CGATATTTCCT | -0.154
6 | CAAGAACCCCC | 0.879
7 | GGAGGAGTCCC | 0.541
8 | CAAGTAATCCC | -0.302
9 | GGGATGCCCCT | 2.2
10 | AGATTTATCCC | -0.0889
11 | GAGAGACTCCT | -1.02
12 | GAGAATACCCC | 0.996
13 | AGATTGACCCT | -0.787
14 | AGGGGAGTCCT | 0.78
15 | CAGGGGATCCC | 1.42
16 | AAGGTGTCCCT | 0.562
17 | CGGGGAATCCC | 3.54
18 | GAGGGCACCCT | -0.757
19 | CAGAATACCCT | 0.421

Row | Sequence | binding signal [z-score]
20 | AGGAGGATCCT | -0.915
21 | AGAAAAGCCCC | 1.65
22 | GAAGGGCTCCC | -0.778
23 | CAAAAGTTCCC | 0.598
24 | GGGATCGTCCT | -0.166
25 | CGAGGGTTCCC | -0.0728
26 | CAATAACTCCC | -0.12
27 | AAGAGGTTCCT | -0.637
28 | CAGTGAACCCC | -0.119
29 | AAAATCGCCCT | -0.384
30 | GAATAAGTCCC | 0.676
31 | AAGGACTCCCC | 0.388
32 | GAGGGCATCCC | -0.277
33 | AAAGTTACCCT | 0.216
34 | GAGTGCTTCCC | 0.0743
35 | AAGTGAACCCT | -0.88
36 | GAGGGTTCCCT | -0.0776
37 | CAGATAGCCCT | -0.828
38 | GGAGAAACCCT | 0.637

— publication PMC3218832
